Reference: PubChem BioAssay (NCATS)
Records with an inconclusive call do not appear. Where a call stands in place of a potency, no number is given. Activity calls are given as the source filed them. The call rests on the fitted dose curve; in most records, active means well fitted curve in the direction sought with a large enough effect; inconclusive means small, poorly fitted or top-dose-only effect, or another doubt; inactive means no such curve, though single readings can be large; an effect the other way counts as inactive or inconclusive.

Key:
[1] = target: Thioredoxin reductase 1, cytoplasmic (Rattus norvegicus) (UniProt O89049); experiment: qHTS Assay for Substrates of Mammalian Selenoprotein Thioredoxin Reductase 1 (TrxR1) (AID 488772);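 further: series mostly up to about 57 µM; a drop in NADPH fluorescence below the no-compound background marks a TrxR1 substrate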
Thioredoxin reductase 1, cytoplasmic (Rattus norvegicus), sequence (O89049 whole entry, looked up): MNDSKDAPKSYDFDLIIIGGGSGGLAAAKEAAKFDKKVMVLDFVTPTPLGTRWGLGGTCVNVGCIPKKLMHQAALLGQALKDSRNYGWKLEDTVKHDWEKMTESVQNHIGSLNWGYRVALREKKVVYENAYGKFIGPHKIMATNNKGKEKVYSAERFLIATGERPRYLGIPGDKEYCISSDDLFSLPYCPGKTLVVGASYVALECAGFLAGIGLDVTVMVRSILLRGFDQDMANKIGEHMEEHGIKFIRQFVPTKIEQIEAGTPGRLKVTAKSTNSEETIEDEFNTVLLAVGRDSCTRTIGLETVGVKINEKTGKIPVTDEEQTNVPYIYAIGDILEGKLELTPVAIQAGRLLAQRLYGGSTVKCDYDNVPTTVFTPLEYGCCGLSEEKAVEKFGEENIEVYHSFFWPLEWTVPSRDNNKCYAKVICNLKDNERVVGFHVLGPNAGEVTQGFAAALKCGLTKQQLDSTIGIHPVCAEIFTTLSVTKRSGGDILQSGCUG
Procedure, shortened: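 In this dual-purpose format, potential substrates are identified from the first fluorescence read after selenite addition, not from the 8-minute delta. Rat enzyme is preincubated with NADPH and then with compound at ~22 deg C.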

[2] = target: Flap endonuclease 1 (Homo sapiens) (UniProt P39748); experiment: qHTS Validation Assay for the Inhibitors of Human Flap endonuclease 1 (FEN1) (AID 488816)
Flap endonuclease 1 (Homo sapiens), sequence (P39748 whole entry, looked up): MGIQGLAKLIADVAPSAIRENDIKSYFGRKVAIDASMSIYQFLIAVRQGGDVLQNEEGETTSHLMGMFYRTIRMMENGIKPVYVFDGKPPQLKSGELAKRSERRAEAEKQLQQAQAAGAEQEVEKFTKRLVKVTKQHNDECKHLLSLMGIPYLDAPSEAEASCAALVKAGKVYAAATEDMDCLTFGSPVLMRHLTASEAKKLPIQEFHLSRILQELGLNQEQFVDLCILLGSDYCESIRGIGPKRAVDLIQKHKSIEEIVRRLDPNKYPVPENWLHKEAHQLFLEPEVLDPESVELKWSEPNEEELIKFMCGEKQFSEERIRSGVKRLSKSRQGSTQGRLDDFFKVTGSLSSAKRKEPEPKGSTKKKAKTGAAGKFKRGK
Procedure, shortened: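 Enzyme reagent 10 nM; cpds pinned; 15 min RT preinc.; substrate 50 nM final; reads t=0 and 15 min; no-enzyme buffer wells as neg. control; normalized data, 4-parameter Hill fit.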

[3] = target: M-phase phosphoprotein 8 (Homo sapiens) (UniProt Q99549); experiment: qHTS Validation Assay for Inhibitors for MPP8 Chromodomain Interactions with Methylated Histone Tails (AID 488949); further: nearly all actives have a fitted effect of over 55% in size; further: potency means the concentration at half of the fitted maximal effect
M-phase phosphoprotein 8 (Homo sapiens), sequence (Q99549 whole entry, looked up): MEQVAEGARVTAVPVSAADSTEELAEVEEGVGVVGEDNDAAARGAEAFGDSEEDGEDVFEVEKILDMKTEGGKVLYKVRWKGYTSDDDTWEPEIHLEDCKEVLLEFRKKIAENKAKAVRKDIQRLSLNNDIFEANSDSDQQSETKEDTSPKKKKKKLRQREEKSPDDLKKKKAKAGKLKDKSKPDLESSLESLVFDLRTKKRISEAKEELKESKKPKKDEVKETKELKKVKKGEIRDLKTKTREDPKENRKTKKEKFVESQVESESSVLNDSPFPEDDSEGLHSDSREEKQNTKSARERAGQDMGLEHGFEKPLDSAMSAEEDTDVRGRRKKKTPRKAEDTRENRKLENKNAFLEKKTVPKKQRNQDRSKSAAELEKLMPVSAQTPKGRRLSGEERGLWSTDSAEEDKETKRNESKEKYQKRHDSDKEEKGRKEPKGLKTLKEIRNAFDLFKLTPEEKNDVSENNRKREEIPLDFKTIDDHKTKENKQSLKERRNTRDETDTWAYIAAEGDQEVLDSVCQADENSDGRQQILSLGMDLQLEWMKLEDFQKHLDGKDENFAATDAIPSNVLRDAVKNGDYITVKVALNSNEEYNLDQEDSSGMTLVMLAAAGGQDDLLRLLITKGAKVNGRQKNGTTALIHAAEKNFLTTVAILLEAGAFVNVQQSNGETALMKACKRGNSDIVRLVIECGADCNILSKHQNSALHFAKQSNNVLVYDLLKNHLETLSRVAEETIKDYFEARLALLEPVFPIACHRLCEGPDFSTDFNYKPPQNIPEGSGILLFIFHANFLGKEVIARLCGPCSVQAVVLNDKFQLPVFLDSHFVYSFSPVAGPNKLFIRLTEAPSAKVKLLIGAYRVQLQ
Procedure, shortened: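 MPP8 (50 nM) was preincubated with biotinylated H3(1-18)K9me3 peptide (50 nM) in PBS pH 7.4, 0.01% Tween-20 for 30 min at room temperature, then with compounds for 30 min; binding was detected by AlphaScreen.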

[4] = target: Chromobox protein homolog 1 (Homo sapiens) (UniProt P83916); experiment: qHTS Validation Assay for Inhibitors of HP1-beta Chromodomain Interactions with Methylated Histone Tails (AID 488953); further: potency means the concentration at half of the fitted maximal effect; nearly all actives have a fitted effect of over 50% in size
Chromobox protein homolog 1 (Homo sapiens), sequence (P83916 whole entry, looked up): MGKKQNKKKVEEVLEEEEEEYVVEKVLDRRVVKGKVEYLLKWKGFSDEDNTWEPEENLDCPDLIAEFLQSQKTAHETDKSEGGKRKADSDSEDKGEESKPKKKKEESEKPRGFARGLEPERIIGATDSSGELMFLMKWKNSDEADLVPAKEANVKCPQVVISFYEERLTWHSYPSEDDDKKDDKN
Procedure, shortened: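 AlphaScreen proximity readout: streptavidin donor and Ni-chelate acceptor beads, 10 ug/mL final, 30 min dark, RT. Complex of 50 nM HP1-beta and 50 nM b-H3(1-18)K9me3 formed 30 min, then compound-treated 30 min; PBS pH 7.4/0.01% Tween-20.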

[5] = target: Methanococcus maripaludis chaperonin (MmCpn) (UniProt Q6LX38); experiment: High-Throughput Screening for Modulators of Cytosolic Chaperonin Activity: MmCpn Primary Screen (AID 488978);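 further: 50 nM MmCpn enzyme hydrolysing 30 µM ATP at 37 °C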
Methanococcus maripaludis chaperonin (MmCpn), sequence (Q6LX38 1-543): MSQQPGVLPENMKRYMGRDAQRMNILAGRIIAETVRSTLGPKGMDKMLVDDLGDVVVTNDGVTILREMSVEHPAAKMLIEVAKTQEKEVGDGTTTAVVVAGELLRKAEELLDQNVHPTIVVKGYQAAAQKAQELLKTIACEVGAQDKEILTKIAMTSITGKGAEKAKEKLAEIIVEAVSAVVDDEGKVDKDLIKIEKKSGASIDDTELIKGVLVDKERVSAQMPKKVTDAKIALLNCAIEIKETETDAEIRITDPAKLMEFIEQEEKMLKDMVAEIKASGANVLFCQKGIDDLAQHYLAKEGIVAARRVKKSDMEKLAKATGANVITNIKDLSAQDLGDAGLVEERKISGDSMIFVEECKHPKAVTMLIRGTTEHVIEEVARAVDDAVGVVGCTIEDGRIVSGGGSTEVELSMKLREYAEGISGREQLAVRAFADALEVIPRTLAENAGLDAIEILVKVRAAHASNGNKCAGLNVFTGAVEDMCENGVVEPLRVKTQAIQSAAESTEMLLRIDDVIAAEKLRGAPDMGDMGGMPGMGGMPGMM
Procedure, shortened: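 MmCpn (50 nM final) was preincubated with compound 5 min at RT, then 30 uM ATP (final) was added and the reaction ran 10 min at 37C. ADP produced was detected by Transcreener HTRF (ex 320 nm; em 590/665 nm).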

[6] = target: Thyrotropin receptor (Homo sapiens) (UniProt P16473); experiment: qHTS Assay for Antagonists of the Thyroid Stimulating Hormone Receptor (AID 488980); further: series mostly up to about 58 µM
Thyrotropin receptor (Homo sapiens), sequence (P16473 whole entry, looked up): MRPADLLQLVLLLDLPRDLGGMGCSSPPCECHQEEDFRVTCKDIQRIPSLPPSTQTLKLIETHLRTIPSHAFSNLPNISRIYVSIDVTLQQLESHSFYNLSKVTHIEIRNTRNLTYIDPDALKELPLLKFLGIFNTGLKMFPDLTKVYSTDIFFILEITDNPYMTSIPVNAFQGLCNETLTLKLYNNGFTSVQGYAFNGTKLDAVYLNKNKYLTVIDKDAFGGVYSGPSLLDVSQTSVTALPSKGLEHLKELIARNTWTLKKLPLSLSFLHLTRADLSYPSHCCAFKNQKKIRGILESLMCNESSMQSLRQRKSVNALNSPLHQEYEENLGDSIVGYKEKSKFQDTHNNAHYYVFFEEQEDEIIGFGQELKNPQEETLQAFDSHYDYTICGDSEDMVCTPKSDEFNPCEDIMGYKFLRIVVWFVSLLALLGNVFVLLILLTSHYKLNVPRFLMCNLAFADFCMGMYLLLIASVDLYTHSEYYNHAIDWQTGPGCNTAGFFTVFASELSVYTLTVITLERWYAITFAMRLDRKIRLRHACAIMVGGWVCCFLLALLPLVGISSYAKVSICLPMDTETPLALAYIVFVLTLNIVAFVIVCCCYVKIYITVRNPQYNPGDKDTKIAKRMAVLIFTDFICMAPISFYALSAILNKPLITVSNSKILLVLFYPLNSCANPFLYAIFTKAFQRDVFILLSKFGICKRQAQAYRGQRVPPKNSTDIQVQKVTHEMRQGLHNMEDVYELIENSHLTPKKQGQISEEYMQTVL
Procedure, shortened: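 HEK293 cells transfected with human TSHR, suspended in HEPES-buffered HBSS with 70 uM RO 20-1724, were treated with compounds plus TSH at EC80 (4 nM final). cAMP was measured by competitive HTRF (cryptate anti-cAMP antibody, cAMP-d2 acceptor).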

[7] = target: D(1A) dopamine receptor (Homo sapiens) (UniProt P21728); experiment: HTS Assay for Allosteric Agonists of the Human D1 Dopamine Receptor: Primary Screen for Agonists (AID 488981)
D(1A) dopamine receptor (Homo sapiens), sequence (P21728 whole entry, looked up): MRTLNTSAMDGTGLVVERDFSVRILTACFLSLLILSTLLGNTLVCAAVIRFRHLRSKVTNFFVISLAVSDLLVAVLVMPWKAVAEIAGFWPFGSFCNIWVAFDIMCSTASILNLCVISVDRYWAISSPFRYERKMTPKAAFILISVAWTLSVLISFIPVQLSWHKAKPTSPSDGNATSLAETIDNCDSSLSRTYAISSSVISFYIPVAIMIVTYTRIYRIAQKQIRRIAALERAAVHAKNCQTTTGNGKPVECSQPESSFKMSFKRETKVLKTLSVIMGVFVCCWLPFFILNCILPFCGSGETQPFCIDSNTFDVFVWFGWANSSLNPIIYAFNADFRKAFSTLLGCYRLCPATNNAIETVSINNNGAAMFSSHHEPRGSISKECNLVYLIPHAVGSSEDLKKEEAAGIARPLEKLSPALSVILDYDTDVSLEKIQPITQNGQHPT
Procedure, shortened: (§1)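 Tetracycline-induced HEK293 Trex D1 cells with forced coupling to calcium, loaded with no-wash calcium dye; kinetic fluorescence read 180 s after compound addition for agonism, then a further 180 s after an EC20 dopamine challenge for potentiation.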

[8] = target: D(1A) dopamine receptor (Homo sapiens) (UniProt P21728); experiment: HTS Assay for Allosteric Agonists of the Human D1 Dopamine Receptor: Primary Screen for Potentiators (AID 488982)
Procedure, shortened: as §1

[9] = target: Thioredoxin reductase 1, cytoplasmic (Rattus norvegicus) (UniProt O89049); experiment: qHTS Assay for Inhibitors of Mammalian Selenoprotein Thioredoxin Reductase 1 (TrxR1) (AID 488773); conditions: Potency: inhibition;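 further: drop in NADPH fluorescence over an 8 min run after selenite addition; series mostly up to about 57 µM; nearly all actives have a fitted effect of over 40% in size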
Procedure, shortened: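 Inhibition is scored from the loss of NADPH fluorescence between first and last reads of an 8-min kinetic run. Selenite (400 uM) was the substrate, added after 15 min compound preincubation at room temperature.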

[10] = target: Transient receptor potential cation channel subfamily V member 1 (Homo sapiens) (UniProt Q8NER1); experiment: HTS Assay for Compounds that Act as Enhancers of the Vanilloid Receptor 1 (AID 488979)
Transient receptor potential cation channel subfamily V member 1 (Homo sapiens), sequence (Q8NER1 whole entry, looked up): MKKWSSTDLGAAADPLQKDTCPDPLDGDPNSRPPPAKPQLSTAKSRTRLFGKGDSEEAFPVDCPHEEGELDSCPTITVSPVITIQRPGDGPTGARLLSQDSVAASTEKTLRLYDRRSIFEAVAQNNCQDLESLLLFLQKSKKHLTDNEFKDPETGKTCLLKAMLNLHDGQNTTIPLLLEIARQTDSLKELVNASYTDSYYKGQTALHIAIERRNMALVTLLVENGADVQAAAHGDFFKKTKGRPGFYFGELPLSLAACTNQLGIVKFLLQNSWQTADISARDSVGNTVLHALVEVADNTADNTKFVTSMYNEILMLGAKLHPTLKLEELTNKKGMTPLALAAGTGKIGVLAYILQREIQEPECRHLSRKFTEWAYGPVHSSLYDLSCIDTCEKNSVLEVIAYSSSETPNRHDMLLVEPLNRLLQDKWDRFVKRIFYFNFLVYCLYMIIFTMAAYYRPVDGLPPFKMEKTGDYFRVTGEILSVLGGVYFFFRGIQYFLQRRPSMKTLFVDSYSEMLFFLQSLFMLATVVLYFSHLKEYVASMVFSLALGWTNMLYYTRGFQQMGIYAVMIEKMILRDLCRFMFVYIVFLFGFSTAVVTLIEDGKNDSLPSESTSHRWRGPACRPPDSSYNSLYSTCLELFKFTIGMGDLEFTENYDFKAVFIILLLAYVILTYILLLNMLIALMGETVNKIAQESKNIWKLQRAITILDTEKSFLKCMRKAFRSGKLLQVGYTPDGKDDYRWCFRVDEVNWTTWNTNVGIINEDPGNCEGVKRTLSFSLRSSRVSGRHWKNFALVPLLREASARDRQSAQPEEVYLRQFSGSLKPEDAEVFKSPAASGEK
Procedure, shortened: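 TRPV1 cells loaded with Fluo-8 calcium dye; compound added and Ca2+ signal (ex 480/em 520 nm) followed 3 min, then capsaicin at EC20 added and read 2 more min to detect enhancement.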

Structure (SMILES)	outcome [1]	Potency [2]	Potency [3]	Potency [4]	Potency [5]	outcome [6]	Potency [7]	outcome [8]	Potency [9]	outcome [10]
CC(CN1c2ccccc2Sc2ccccc21)N(C)C (centres undefined)	inactive	inactive	39.8 µM (active)	39.8 µM (active)	inactive	inactive	inactive	inactive		
COCCOC(=O)C1=C(C)NC(C)=C(C(=O)OC/C=C/c2ccccc2)C1c1cccc([N+](=O)[O-])c1 (centres undefined)	inactive	inactive	inactive		inactive		inactive	inactive	inactive	
CC1=C(/C=C/C(C)=C/C=C/C(C)=C/C(=O)O)C(C)(C)CCC1	inactive	inactive	inactive		inactive		inactive	inactive		inactive
OCc1cc(C(O)CNCCCCCCOCCCCc2ccccc2)ccc1O (centres undefined)	inactive	inactive	inactive		inactive	inactive		inactive	inactive	
